Inconclusive results are not listed. Where a call stands in place of a potency, no number is given. A number with no mark means an inactive call. Active and inactive are the calls of the source. Calls follow the shape of the dose curve; as a rule, active = well fitted activation curve with a large enough effect in the signal ratio in the repeat runs (not every such curve was filed as active); inconclusive = weak or mixed curves; inactive = flat fitted curve, though single readings scatter; the % refers to the signal ratio.
Assay: qHTS assay to identify small molecule agonists of H2AX (AID 1224845)
Settings: CHO-K1 phospho-H2AX Ser139 HTRF, 3 h; series mostly up to 154 µM
Procedure, shortened: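 Wild-type CHO-K1 cells plated overnight, then exposed 3 hr at 37C to compounds at 15 concentrations (0.76% DMSO). Lysed, then HTRF anti-pH2AX(S139)-cryptate/anti-H2AX-d2 detection after 24 hr at room temperature; emissions 665 and 620 nm.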

| SMILES | Potency | activation (H2AX phosphorylation) |
| --- | --- | --- |
| CCCCCl | inactive |  |
| CC(C)(C)NCC(O)c1cc(Cl)c(N)c(C(F)(F)F)c1 (stereo not drawn) | inactive |  |
| O=C(Cc1ccccc1)OCCc1ccccc1 | inactive |  |
| N#CC(C#N)=C(C#N)C#N | inactive |  |
| O=C(O)COc1cc(Cl)c(Cl)cc1Cl | inactive |  |
| CCCC(C)(COC(N)=O)COC(=O)NC(C)C (stereo not drawn) | inactive |  |
| CN1CC[C@]23c4c5ccc(O)c4O[C@H]2[C@@H](O)C=C[C@H]3[C@H]1C5 | inactive |  |
| CCOP(=S)(S)OCC | inactive |  |
| C=CCc1ccccc1O | inactive |  |
| CC(C)(C)OOC(C)(C)CCC(C)(C)OOC(C)(C)C | inactive |  |
| O=S(=O)(c1ccccc1)c1ccccc1 | inactive |  |
| Nc1c(Br)cc(Br)c2c1C(=O)c1ccccc1C2=O |  | 2.27% [at 31.6 µM] |
| COc1cc(CC(C)N)c(OC)cc1Br (stereo not drawn) | inactive |  |
| O=C(O)c1ccc(=O)[nH]c1 | inactive |  |
| CCNC(=O)NC(=O)/C(C#N)=N/OC | inactive |  |
| C=CCOCC1CO1 (stereo not drawn) | inactive |  |
| CCCSP(=S)(OCC)Oc1ccc(SC)cc1 (stereo not drawn) | inactive |  |
| CCOP(=S)(OCC)Oc1ccc(S(C)=O)cc1 (stereo not drawn) | inactive |  |
| C=C(C)C(=O)OCCCCOC(=O)C(=C)C | inactive |  |
| C=C(Cl)Cl | inactive |  |
| Clc1ccc(Cl)c(Cl)c1 | inactive |  |
| NNCCO | inactive |  |
| O=C(N[C@H]1CN2CCC1CC2)c1ccc2c(c1)OCCO2 | inactive |  |
| ClCc1ccccc1Cl | inactive |  |
| Nc1ccccc1C(=O)OCCc1ccccc1 | inactive |  |
| O=C=NC1CCCCC1 | inactive |  |
| c1ccc2c(c1)sc1ccccc12 | inactive |  |
| N#CC1(N=NC2(C#N)CCCCC2)CCCCC1 | inactive |  |
